The whole screen tested about 2,000 compounds, of which about 80 (4%) were called active.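 The calls were made as follows: active = aptamer displacement above 40%, near three times the noise of non-fluorescent compounds, on plates passing quality checks; inactive = the rest.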 Not all results are given here.
These compounds were tested against Beta-adrenergic receptor kinase 1 (Homo sapiens) (UniProt P25098) (assay: GRK2 aptamer-displacing inhibitors, retest, confirmation, biochemical, cherry pick 1, bead flow cytometry (AID 504451;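 also: negative values mostly reflect intrinsic compound fluorescence rather than true enhancement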)). Settings: bead-bound GRK2, FAM-aptamer displacement, at 10 µM, stronger effect = higher value.
Beta-adrenergic receptor kinase 1 (Homo sapiens), sequence (P25098 whole entry, looked up): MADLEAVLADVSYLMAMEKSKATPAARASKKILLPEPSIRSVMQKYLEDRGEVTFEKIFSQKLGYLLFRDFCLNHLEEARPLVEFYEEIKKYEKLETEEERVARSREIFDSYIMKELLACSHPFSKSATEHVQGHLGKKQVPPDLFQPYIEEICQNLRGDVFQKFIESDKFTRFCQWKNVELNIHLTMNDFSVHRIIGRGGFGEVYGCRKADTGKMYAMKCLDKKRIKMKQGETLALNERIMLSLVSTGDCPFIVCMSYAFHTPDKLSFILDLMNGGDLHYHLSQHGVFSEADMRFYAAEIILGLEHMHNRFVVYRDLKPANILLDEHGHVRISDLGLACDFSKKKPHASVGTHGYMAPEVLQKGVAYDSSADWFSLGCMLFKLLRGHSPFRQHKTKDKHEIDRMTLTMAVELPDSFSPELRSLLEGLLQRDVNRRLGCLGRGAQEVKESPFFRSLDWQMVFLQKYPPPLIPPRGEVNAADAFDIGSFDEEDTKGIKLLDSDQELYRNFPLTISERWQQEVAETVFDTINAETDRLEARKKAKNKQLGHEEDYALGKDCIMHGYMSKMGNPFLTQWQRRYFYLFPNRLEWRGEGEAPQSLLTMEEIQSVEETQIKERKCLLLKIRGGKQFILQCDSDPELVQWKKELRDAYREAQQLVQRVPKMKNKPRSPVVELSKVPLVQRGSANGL

| Compound | aptamer displacement |
| --- | --- |
| O=C(COC(=O)c1ccc(F)cc1F)Nc1ncccn1 | 39.1% (inactive) |
| Nc1ccc2nc3c(=O)[nH]c(=S)[nH]c3nc2c1 | 33% (inactive) |
| CCC(=C/c1sc2ccc3ccccc3c2[n+]1C)/C=C1\Sc2ccc3ccccc3c2N1C | 101% (active) |
| CCOCCCNC(=O)C(NC(=O)CNC(=O)c1ccccc1)c1ccc(OC)cc1 (stereo unspecified) | -2.56% (inactive) |
| COc1ccc(N2CCN(C(CNS(=O)(=O)c3ccc(C)cc3)c3ccccc3)CC2)cc1 (stereo unspecified) | -2.82% (inactive) |
| Cc1cc(/C=C2\SC(=O)N(C)C2=O)c(C)n1-c1cccc(C(=O)O)c1 | 10.9% (inactive) |
| Cc1ccc(N2C(=O)C3N=NN(CC(=O)N4N=C(c5cccc6ccccc56)CC4c4ccccc4)C3C2=O)cc1 (stereo unspecified) | -6.3% (inactive) |
| O=S(=O)(Nc1ccc(-c2ccc(N3CCOCC3)nn2)cc1)c1cc(Cl)ccc1Cl | 1.37% (inactive) |
| C/C(=N\OCC(=O)O)c1ccc(Cl)cc1 | -4.26% (inactive) |
| CCOC(=O)C(C)n1cnc2scc(-c3ccc(C)c(C)c3)c2c1=O (stereo unspecified) | 0.17% (inactive) |
| CC(C)Cn1c(CN(Cc2ccccc2)Cc2ccccc2)nc2c1c(=O)n(C)c(=O)n2C | 0.47% (inactive) |
| COc1ccc(Nc2cc(Sc3ccc(OC)cc3)ncn2)cc1 | -1.93% (inactive) |
| CC(=O)c1ccc(OCC(O)CN2CCN(S(=O)(=O)c3cccc(Br)c3)CC2)cc1 (stereo unspecified) | -3.98% (inactive) |
| C/C(=N\Nc1nc2ccccc2[nH]1)c1cccs1 | -0.6% (inactive) |
| CN(CC(=O)Nc1ccc(N2CCOCC2)cc1)CC(=O)Nc1ccccc1[N+](=O)[O-] | -1.83% (inactive) |
| COC(=O)N/N=C/c1ccc(/C=N/NC(=O)OC)cc1 | -0.84% (inactive) |
| CCN1/C(=C\c2ccc3ccccc3[n+]2CC)Sc2cc(C)ccc21 | 75.6% (active) |
| O=C(O)c1ccc2c(c1)C(=O)N(c1ccc(/C=C/C(=O)c3ccccc3)cc1)C2=O | 0.79% (inactive) |
| C=C(C)C(=O)Nc1cccc(C2=NOC3(C2)C[C@H](C(N)=O)N(C(=O)C(c2ccccc2)c2ccccc2)C3)c1 (stereo partly specified) | 80.5% (active) |
| COc1ccccc1NC(=O)CSc1nc2sc3c(c2c(=O)n1-c1ccccc1)CCN(C)C3 | 1.27% (inactive) |
| Cn1c(=O)[nH]c(=O)c2c1nc(N1CCN(C(c3ccccc3)c3ccccc3)CC1)n2CCO | -8.5% (inactive) |

Reference: PubChem BioAssay AID504451 (NMMLSC, 2011)
